Experimental findings from PubChem BioAssay (EPA / NIEHS) are described below.

Where “and” joins values, the source holds several entries; their conditions need not be identical. Equal values may be shown once. The source holds several records for some structures; these can differ, active in one and inactive in another. Calls of active or inactive are those of the source. How the source made its calls: active means hit-call score of the fitted dose curve at least 0.9, where 1 is the maximum; inactive means score below 0.9.

The first test in a line: CCTE_Shafer_MEA_acute_per_network_burst_spike_number_mean: CCTE's Neural Acute Assay for Average Number of Spikes in a Network Burst, Shafer Lab (AID 2284019).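 On AC50: curve fitted for loss of signal so actives reduce spikes per network burst.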 An outline of the steps: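 Acute exposure of rat primary cortical networks (DIV 13/15) on MEAs; adaptive spike detection at 8x rms noise, 37 C. Percent change in spikes per network burst after 40 min with compound (0.03-40 uM), negative direction vs DMSO.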
`CCc1cccc(C)c1N(C(=O)CCl)C(C)COC` (stereo not given): the compound was called inactive.
Turning to `CC(C)=CC1C(C(=O)OCN2C(=O)C3=C(CCCC3)C2=O)C1(C)C` (stereo not given), the compound was called inactive.
Same read-out and setting: then `CCc1cnc(C2=NC(C)(C(C)C)C(=O)N2)c(C(=O)O)c1` (stereo not given), with “inactive”; and `Nc1c(Cl)cc([N+](=O)[O-])cc1Cl`, with “inactive”.
`COP(=O)(OC)C(O)C(Cl)(Cl)Cl` (stereo not given): the half-maximal activity concentration (AC50) was 15 µM (active).
Consider `CCCOCC(=Nc1ccc(Cl)cc1C(F)(F)F)n1ccnc1`, for which the concentration at half-maximal activity (AC50) is 0.943 µM (active).
For `CC[C@H](C)[C@H]1O[C@]2(C=C[C@@H]1C)C[C@@H]1C[C@@H](C/C=C(\C)[C@@H](O[C@H]3C[C@H](OC)[C@@H](O[C@H]4C[C@H](OC)[C@@H](NC)[C@H](C)O4)[C@H](C)O3)[C@@H](C)/C=C/C=C3\CO[C@@H]4[C@H](O)C(C)=C[C@@H](C(=O)O1)[C@]34O)O2`, the AC50 was 22.5 nM (active) and 1.91 µM (active).
On to `CC1=NNC(=O)N(/N=C/c2cccnc2)C1`, for which the compound was classed as inactive.
Same read-out and setting: then `CC(=NC#N)N(C)Cc1ccc(Cl)nc1`, with “inactive”.
Consider `CCOP(=S)(OCC)Oc1ccc2c(C)c(Cl)c(=O)oc2c1`, for which the AC50 was 1.99 µM (active).
As for `C[N+]1(C)CCCCC1`, the compound was classed as inactive.
Same read-out and setting: then `COP(=O)(NC(C)=O)SC` (stereo not given), with “inactive”; and `CN(C)[C@@H]1C(=O)C(C(N)=O)=C(O)[C@@]2(O)C(=O)C3=C(O)c4c(O)cccc4[C@@](C)(O)[C@H]3[C@H](O)[C@@H]12`, with “inactive”.
Take `C[Si](Cn1cncn1)(c1ccc(F)cc1)c1ccc(F)cc1`: the outcome was inactive.
For `C=C(C)[C@H]1Cc2c(ccc3c2O[C@@H]2COc4cc(OC)c(OC)cc4[C@@H]2C3=O)O1`, the result was inactive.
On the same count and under the same terms, then `FC(F)C(F)(F)OCC(Cn1cncn1)c1ccc(Cl)cc1Cl` (stereo not given), with “inactive”.
For the compound `O=[N+]([O-])c1cc(C(F)(F)F)c(Cl)c([N+](=O)[O-])c1Nc1ncc(C(F)(F)F)cc1Cl`, the AC50 is 0.321 µM (active).

A further test in a line: CCTE_Shafer_MEA_acute_per_network_burst_spike_number_std: CCTE's Neural Acute Assay for Standard Deviation of Number of Spikes in a Network Burst, Shafer Lab (AID 2284020).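 Further: fitted for decrease in spike-number SD versus DMSO so actives lower it.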 The procedure, abridged: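 Acute MEA exposure, rat cortical neurons, 0.03-40 uM. Per-well % change versus own baseline; DMSO as negative control.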
As to `CCc1cccc(C)c1N(C(=O)CCl)C(C)COC` (stereo not given), the AC50 was 10.8 µM (active).
`CC(C)=CC1C(C(=O)OCN2C(=O)C3=C(CCCC3)C2=O)C1(C)C` (stereo not given): the call was inactive.
On the same count and under the same terms, then `CCc1cnc(C2=NC(C)(C(C)C)C(=O)N2)c(C(=O)O)c1` (stereo not given), with “inactive”.
As for `Nc1c(Cl)cc([N+](=O)[O-])cc1Cl`, the AC50 was 37 µM (active).
On to `COP(=O)(OC)C(O)C(Cl)(Cl)Cl` (stereo not given), for which the compound was classed as inactive.
Turning to `CCCOCC(=Nc1ccc(Cl)cc1C(F)(F)F)n1ccnc1`, the AC50 was 4.42 µM (active).
Consider `CC[C@H](C)[C@H]1O[C@]2(C=C[C@@H]1C)C[C@@H]1C[C@@H](C/C=C(\C)[C@@H](O[C@H]3C[C@H](OC)[C@@H](O[C@H]4C[C@H](OC)[C@@H](NC)[C@H](C)O4)[C@H](C)O3)[C@@H](C)/C=C/C=C3\CO[C@@H]4[C@H](O)C(C)=C[C@@H](C(=O)O1)[C@]34O)O2`, for which the AC50 is 23.7 nM (active) and 1.5 µM (active).
For `CC1=NNC(=O)N(/N=C/c2cccnc2)C1`, the outcome was inactive.
As to `CC(=NC#N)N(C)Cc1ccc(Cl)nc1`, the call was inactive.
Take `CCOP(=S)(OCC)Oc1ccc2c(C)c(Cl)c(=O)oc2c1`: the AC50 is 4.38 µM (active).
On to `C[N+]1(C)CCCCC1`, for which the call was inactive.
Turning to `COP(=O)(NC(C)=O)SC` (stereo not given), the AC50 is 0.299 µM (active) and the result was inactive.
As for `CN(C)[C@@H]1C(=O)C(C(N)=O)=C(O)[C@@]2(O)C(=O)C3=C(O)c4c(O)cccc4[C@@](C)(O)[C@H]3[C@H](O)[C@@H]12`, the result was inactive.
As to `C[Si](Cn1cncn1)(c1ccc(F)cc1)c1ccc(F)cc1`, the compound was called inactive.
As for `C=C(C)[C@H]1Cc2c(ccc3c2O[C@@H]2COc4cc(OC)c(OC)cc4[C@@H]2C3=O)O1`, the compound was classed as inactive.
With `FC(F)C(F)(F)OCC(Cn1cncn1)c1ccc(Cl)cc1Cl` (stereo not given), the outcome was inactive.
`O=[N+]([O-])c1cc(C(F)(F)F)c(Cl)c([N+](=O)[O-])c1Nc1ncc(C(F)(F)F)cc1Cl`: the AC50 was 0.465 µM (active).

What is called AC50 is the concentration giving half of the maximal activity seen.
